Bioassay records: PubChem, several laboratories
Most compounds without a hit are left out; they make up all but 2.4% or so of the library.
HUVEC tox IL1B: HUVEC cytotoxicity counter-screen, IL-1B stimulated. HUVEC cell count loss, Hoechst imaging. cell count reduction, % at 2 µM. 94,000 tested, 0.41% active. AID 845;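 active = cell count reduction more than 3 SD above the screen-wide mean, cut at about 70% in these data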;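 also: normalized per plate to untreated control cells as the no-loss baseline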
JNK3 blocker: inhibitors of human JNK3 kinase. purified JNK3 kinase activity, HTS. 60,000 tested, 0.61% active. inhibition, % at 8 µM. AID 746. P53779; in the data active = inhibition above about 17%;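 also: 0% = DMSO and 100% = reference inhibitor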
IL1B NFkB inh: blocks IL-1B driven NFkB nuclear translocation in HUVEC cells. inhibition, % at 2 µM. 94,000 tested, 0.43% active. HUVEC IL-1B NFkB p65 nuclear translocation imaging. AID 796;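 active = inhibition above about 30% together with a positive call from visual inspection of the well image, limit read from the data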;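 also: nuclear over cytoplasmic p65 intensity ratio measured by imaging; 0% = IL-1B stimulated DMSO wells and 100% = unstimulated DMSO wells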
NFkB transloc pot: enhances IL-1B driven NFkB nuclear translocation | activation, % at 2 µM | 94,000 tested, 0.3% active | HUVEC IL-1B NFkB p65 nuclear translocation imaging;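 active = activation above 40%, about the mean plus 3 SD, also judged a hit on visual image review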;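 also: percent activation is computed from the nuclear over cytoplasmic p65 intensity ratio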
FAK inh: inhibitors of human focal adhesion kinase; Q05397; biochemical FAK kinase activity assay; inhibition, %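 (tested at 7 µM)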; 97,000 tested, 0.84% active; in the data active = inhibition above about 19%;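 also: 0% = DMSO and 100% = reference compound high control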
Target sequence (Q05397 whole entry, looked up): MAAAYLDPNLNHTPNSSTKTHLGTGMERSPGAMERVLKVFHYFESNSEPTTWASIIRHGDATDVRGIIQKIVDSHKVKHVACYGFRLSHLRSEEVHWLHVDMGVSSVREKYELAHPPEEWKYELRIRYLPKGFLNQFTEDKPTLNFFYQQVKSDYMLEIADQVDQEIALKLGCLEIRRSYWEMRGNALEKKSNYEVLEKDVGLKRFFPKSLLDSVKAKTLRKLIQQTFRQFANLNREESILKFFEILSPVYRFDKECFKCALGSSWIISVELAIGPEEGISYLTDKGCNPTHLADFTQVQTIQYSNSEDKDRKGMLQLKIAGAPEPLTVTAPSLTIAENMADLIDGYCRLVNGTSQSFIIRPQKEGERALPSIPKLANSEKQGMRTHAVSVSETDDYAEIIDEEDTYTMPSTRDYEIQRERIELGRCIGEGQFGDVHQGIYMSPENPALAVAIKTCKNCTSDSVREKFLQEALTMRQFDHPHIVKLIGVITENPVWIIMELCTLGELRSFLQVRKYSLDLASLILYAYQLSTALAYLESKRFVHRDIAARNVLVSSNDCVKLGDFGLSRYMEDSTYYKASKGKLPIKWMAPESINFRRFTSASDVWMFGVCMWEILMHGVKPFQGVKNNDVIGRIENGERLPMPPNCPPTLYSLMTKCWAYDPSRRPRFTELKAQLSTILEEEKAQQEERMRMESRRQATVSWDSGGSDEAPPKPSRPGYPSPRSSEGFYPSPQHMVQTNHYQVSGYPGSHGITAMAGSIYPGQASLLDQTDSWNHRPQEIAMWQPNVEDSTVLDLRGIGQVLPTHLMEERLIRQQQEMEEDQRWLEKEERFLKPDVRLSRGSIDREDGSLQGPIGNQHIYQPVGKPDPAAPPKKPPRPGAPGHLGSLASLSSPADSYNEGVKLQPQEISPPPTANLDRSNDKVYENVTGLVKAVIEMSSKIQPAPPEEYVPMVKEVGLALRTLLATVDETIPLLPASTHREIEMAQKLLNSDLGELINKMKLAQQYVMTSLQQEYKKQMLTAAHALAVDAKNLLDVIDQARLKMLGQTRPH
PTK2B oligo ant: blocks oligomerization of human Pyk2 in cells | 99,000 tested, 0.83% active | z-score (the deposit names both 25 µM and 10 µM) | Q14289 | Q293 cells, Pyk2 FERM NanoBiT luminescence; active compounds read low;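 active = Z-score of -3 or lower, scaled per plate to the spread of control and sample wells; inactive = z-score above -3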;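 also: negative z-score means lost luminescence so less FERM oligomerization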
Starred values were filed as active, the others as inactive; nt = no result shown.

SMILES | HUVEC tox IL1B | JNK3 blocker | IL1B NFkB inh | NFkB transloc pot | FAK inh | PTK2B oligo ant
COc1ccccc1-c1nnc(SCC(=O)Nc2nc(-c3ccccc3)cs2)n1C | 2.0 | -2.5 | 6.5 | -6.5 | 15.0 | -3.21*
O=C(Cn1ncc(Cl)c(Cl)c1=O)c1ccc(Cl)cc1 | -165.0 | nt | 15.7 | -15.7 | -0.7 | -0.81
CC(=O)Nc1ccc(C(=O)OCC(=O)Nc2ccccc2Sc2ccccc2)cc1 | nt | nt | nt | nt | nt | -3.12*
O=C(Nc1ccc2c(c1)C(=O)N(CC1CCCO1)C2=O)c1cccc(Br)c1 (centres undefined) | -19.4 | nt | -8.3 | 8.3 | 0.9 | -3.15*
O=C(OCCCN=C1NS(=O)(=O)c2ccccc21)C1CC(=O)N(c2ccc(Cl)cc2)C1 (centres undefined) | 8.0 | nt | -13.9 | 13.9 | -0.2 | 1.23
COC(=O)c1ccc2c(c1)NC1=C(C(=O)CC(C)(C)C1)C(c1ccncc1)N2 (centres undefined) | nt | nt | nt | nt | nt | 0.11
COc1cc(C2c3c(-c4cc(C)cc(C)c4O)n[nH]c3C(=O)N2CCCO)cc(OC)c1OC (centres undefined) | 23.2 | 2.4 | -0.9 | 0.9 | 1.5 | -0.89
Cc1noc(NS(=O)(=O)c2ccc(NC(=O)CSc3nc4c(cc3C#N)CCC4)cc2)c1C | 17.5 | 2.7 | -67.6 | 67.6* | 6.2 | nt
O=C(Nc1cccc(-c2nnc(-c3ccccc3)o2)c1)c1ccc(Br)o1 | -7.5 | 8.0 | -8.2 | 8.2 | -0.6 | -3.15*
O=S(=O)(NCc1ccco1)c1cnc(Cl)c(Br)c1 | nt | nt | nt | nt | nt | 1.06
Cc1sc(NC(=O)CN2CCOCC2)nc1-c1ccc2c(c1)CCN2S(=O)(=O)c1ccccc1 | -25.5 | nt | -16.1 | 16.1 | 1.6 | 0.03
CC1=CC(=O)N(c2cccc(C(F)(F)F)c2)C1c1ccc(Cl)cc1 (centres undefined) | 32.3 | nt | -1.5 | 1.5 | 9.4 | -1.61
CCOC(=O)Cc1csc(NC(=O)c2ccc(Br)s2)n1 | 88.6* | -1.4 | -8.9 | 8.9 | 0.7 | nt
O=C(NCCN1CCOCC1)c1cc2sccc2n1Cc1ccc(Cl)cc1 | nt | 3.5 | nt | nt | nt | -0.69
N#Cc1c2c(c[nH]c1=O)CCN2Cc1ccccc1 | -17.7 | nt | -29.2 | 29.2 | 4.0 | 0.43
COc1ccccc1N1CCN(C(=O)COc2ccc(C)cc2Br)CC1 | -1.8 | 0.7 | 13.6 | -13.6 | -2.0 | -0.68
CC(=O)N1CCc2cc(S(=O)(=O)CCC(=O)N3CCN(C(=O)c4ccco4)CC3)ccc21 | 85.6* | 4.9 | -5.5 | 5.5 | -2.6 | 1.68
CCOC(=O)N1CCC(NC(=O)c2cc(C(=O)NC3CCCC3)ccc2CO)CC1 | 40.0 | -5.0 | 60.7* | -60.7 | 5.6 | nt
O=C(COc1ccc(Cl)cc1Cl)NCc1ccco1 | -37.5 | -7.5 | -0.4 | 0.4 | 0.1 | -0.27
N#Cc1c(-c2cccnc2)c2c([nH]c1=S)CCCC2 | -41.4 | -0.6 | 7.1 | -7.1 | -1.6 | 1.68
CCc1nc(NCc2ccco2)c2oc3ccccc3c2n1 | -15.4 | nt | 8.1 | -8.1 | 23.1* | -1.26
COc1ccc(-c2cn3ccc4ccccc4c3n2)cc1 | -24.4 | nt | -40.4 | 40.4* | 0.8 | -0.39
COc1ccc2nc(SCC(=O)/C(C#N)=C(\C)N)[nH]c2c1 | -3.1 | nt | -7.7 | 7.7 | 0.0 | 0.76
N#C/C(=C(/O)CN1C(=O)c2ccccc2C1=O)c1nc2ccccc2[nH]1 | 80.5* | -1.7 | -2.9 | 2.9 | 4.6 | -0.27
CC(C)OCCCN1C(=O)c2[nH]nc(-c3ccccc3O)c2C1c1cccc(Cl)c1 (centres undefined) | -13.8 | 7.1 | -5.7 | 5.7 | 2.4 | -3.23*
SMILES | HUVEC tox IL1B | JNK3 blocker | IL1B NFkB inh | NFkB transloc pot | FAK inh | PTK2B oligo ant
O=C1c2ccccc2-c2onc3ccc(NCc4ccco4)c1c23 | nt | 32.9* | nt | nt | nt | -1.87
Cc1cccc(OC(=O)CN2C(=O)C3C4CCC(C4)C3C2=O)c1C (centres undefined) | -4.2 | nt | -10.9 | 10.9 | -1.4 | 0.43
Cc1nc(SCC(=O)c2ccc(Cl)cc2)c([N+](=O)[O-])[nH]1 | 6.7 | nt | 5.6 | -5.6 | 2.4 | 0.59
CCOC(=O)c1cc2sccc2n1CC(=O)OC | -33.3 | nt | -16.0 | 16.0 | -0.5 | 0.09
CCOc1cc(CNc2cccc3ccccc23)cc(Br)c1OCC(=O)NC(C)(C)C | -1.6 | nt | 6.1 | -6.1 | -2.6 | -3.74*
O=C(c1cccnc1)N1CCN(c2c(Cl)cccc2[N+](=O)[O-])CC1 | -19.2 | nt | -4.2 | 4.2 | -2.4 | -0.81
CCOc1cc(CNc2ccc(N(C)C)cc2)cc(Br)c1OCC(=O)NC(C)(C)C | -7.6 | nt | -0.4 | 0.4 | 4.9 | 0.36
c1ccc(Cn2cnc3ccccc32)cc1 | 94.8* | nt | 3.3 | -3.3 | 0.7 | 0.04
